Reference: PubChem BioAssay (NCATS)
Activity calls are given as the source filed them. The call rests on the fitted dose curve; in most records, active means well fitted curve in the direction sought with a large enough effect; inconclusive means small, poorly fitted or top-dose-only effect, or another doubt; inactive means no such curve, though single readings can be large or run the other way.

Target: alpha-glucosidase (Oryza sativa, rice) (UniProt Q653V4)
Assay: Counterscreen for Glucocerebrosidase Inhibitors: qHTS Assay for Rice alpha-Glucosidase at pH 5.0 (AID 997)
Details: rice alpha-glucosidase enzyme activity; series mostly up to 76.9 µM
Outline: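 Endpoint fluorogenic assay at pH 5.0: compounds (0.7 nM to 77 uM) titrated against 4 nM rice enzyme and 400 uM 4-MU-alpha-glucoside for 20 min at room temperature; NaOH/glycine stop, read ex 365/em 440 nm, Hill-fitted AC50.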

Structure (SMILES) | outcome
CN(C)CCOC(c1ccccc1)c1ccccc1 | inactive
CCOC(=O)Nc1ccc(NCc2ccc(F)cc2)nc1N | inactive
Cn1cnc2c1c(=O)[nH]c(=O)n2C | inactive
CN(C)CCCN1c2ccccc2CCc2ccc(Cl)cc21 | inactive
O=c1c(-c2ccc(O)cc2)coc2cc(O)cc(O)c12 | inactive
CCc1cccc2c3c([nH]c12)C(CC)(CC(=O)O)OCC3 (stereo unspecified) | inactive
CNCCCC12CCC(c3ccccc31)c1ccccc12 | inactive
CN1CCC(=C2c3ccccc3C=Cc3ccccc32)CC1 | inactive
Clc1ccc(C(c2ccccc2Cl)C(Cl)Cl)cc1 (stereo unspecified) | inactive
Cn1c(=O)c2[nH]cnc2n(C)c1=O | inactive
Nc1nc2c(ncn2COC(CO)CO)c(=O)[nH]1 | inactive
